This passage reports z-score and composite z-score results from PubChem BioAssay.

SMILES strings stand for the structures. Active and inactive are the calls of the source. Unless noted, the rule behind the calls is not given here.

Assay [1] in a line: compound effects on lung adenocarcinoma cell viability – A549, calcein-AM fluorescence, 48 h, basal, profiling panel (AID 1162). Note: test concentration not given here. The settings on record: higher = more signal.
A short description of assay [2]: compound effects on differentiated 3T3-L1 adipocyte viability – cell-based, 3T3-L1 adipocytes, calcein-AM fluorescence, 48 h, basal, profiling panel (AID 1163). Note: test concentration not given here. To be noted: 3T3-L1 adipocytes viability, higher = more signal.
Assay [3] can be described thus: compound effects on hepatocellular carcinoma cell viability – HepG2, calcein-AM fluorescence, 48 h, basal, profiling panel (AID 1164). Note: test concentration not given here. The settings on record: higher = more signal.
The nature of assay [4]: compound effects on multiple myeloma cell viability – MM1S, calcein-AM fluorescence, 48 h, basal, profiling panel (AID 1165).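 Note: viability of MM1S multiple myeloma cells under basal unstimulated conditions; test concentration not given here.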 The settings on record: higher = more signal.
The nature of assay [5]: calcein-AM signal in unstimulated myeloma cells – cell-based, calcein-AM fluorescence, 48 h, PK04 Diversity Set, profiling panel (AID 1166).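 Note: cells grown under basal conditions without added stimulus; test concentration not given here.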 The settings on record: RPMI8226 myeloma viability, higher = more signal.
A short description of assay [6]: JC-1 mitochondrial signal, unstimulated HepG2 cells – cell-based, JC-1 fluorescence, 24 h, 100 nL compound, profiling panel (AID 1167). Note: test concentration not given here. The settings on record: HepG2 mitochondrial potential, higher = more signal.
The nature of assay [7]: JC-1 mitochondrial signal, unstimulated adipocytes – cell-based, JC-1 fluorescence, 3T3-L1 adipocytes, 24 h, 100 nL compound, profiling panel (AID 1168). Note: test concentration not given here. To be noted: JC-1 mitochondrial fluorescence, higher = more signal, called active from +8 up or from −8 down.
Assay [8] can be described thus: JC-1 mitochondrial signal, unstimulated myeloma cells – cell-based, JC-1 fluorescence, RPMI8226, 24 h, 100 nL compound, profiling panel (AID 1169). Note: test concentration not given here. The settings on record: JC-1 mitochondrial potential fluorescence, higher = more signal.
A short description of assay [9]: JC-1 mitochondrial signal, unstimulated MM1S myeloma – cell-based, JC-1 fluorescence, 24 h, 100 nL compound, profiling panel (AID 1170). Note: test concentration not given here. The settings on record: MM1S mitochondrial potential, higher = more signal.
The nature of assay [10]: resazurin metabolic signal in A549 cells – cell-based, resazurin fluorescence, 24 h, PK04 Diversity Set, profiling panel (AID 1171). Note: test concentration not given here. To be noted: A549 viability, higher = more signal, called active from +8 up or from −8 down. Background: Resazurin is reduced to fluorescent resorufin, in cell work by metabolically active cells.
Assay [11] is described as follows: resazurin metabolic signal in HepG2 cells – cell-based, resazurin fluorescence, 24 h, PK04 Diversity Set, profiling panel (AID 1172). Note: test concentration not given here. The settings on record: HepG2 viability, higher = more signal.
A short description of assay [12]: budding yeast growth changes without added modifier – OD600, strain BY4716, 24 h, basal condition, primary screen (AID 1173). The settings on record: S. cerevisiae BY4716 growth, OD600, 24 h; higher = more signal, called active from +8 up or from −8 down.
Assay [13] is described as follows: viability profiling in MM1S myeloma cells – cell-based, resazurin fluorescence, basal, 24 h, PK04 Diversity Set, profiling panel (AID 1174). Note: test concentration not given here. The settings on record: higher = more signal, called active from +8 up or from −8 down.
Assay [14] concerns the target Dihydroorotate dehydrogenase (quinone), mitochondrial (Plasmodium falciparum (isolate 3D7)) (UniProt Q08210). Description: inhibition of P. falciparum DHODH – biochemical, C-terminal His tag, absorbance 600 nm, primary screen (AID 1175).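 Note: recombinant parasite enzyme with a five histidine tag at its C terminus; test concentration not given here.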 To be noted: PfDHODH enzyme, DCIP absorbance 600 nm; higher = more signal, called active from +8 up or from −8 down.
A short description of assay [15]: inhibition of PAO1 biofilm formation – strain PAO1, LB-PBS medium, absorbance 600 nm, primary screen (AID 1176). Note: test concentration not given here. The settings on record: P. aeruginosa PAO1 growth/biofilm, A600, 12 h; higher = more signal.
Assay [16] in a line: growth modulation of vineyard yeast isolate – strain RM11-1a, OD600, basal, 24 h, primary screen (AID 1177).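 Note: cultures grown under basal conditions with no added stressor; test concentration not given here.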 To be noted: S. cerevisiae RM11-1a growth, OD600, 24 h; higher = more signal, called active from +8 up or from −8 down.
Assay [17] is described as follows: growth of efflux-deficient E. coli DRC39 – strain DRC39, OD650, 24 h, E. coli filamentation inducers, primary screen (AID 1178).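 Note: growth measured as culture turbidity by optical density at 650 nm; test concentration not given here.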 The settings on record: E. coli DRC39 acrAB, higher = more signal, called active from +8 up or from −8 down.
Assay [18] is described as follows: growth of efflux-deficient E. coli DRC39 – strain DRC39, OD650, 48 h, E. coli filamentation inducers, primary screen (AID 1179).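 Note: screen aims at cell division blockers that make cells filament.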 The settings on record: E. coli DRC39 delta-acrAB growth, higher = more signal, called active from +8 up or from −8 down.
Assay [19] is described as follows: viability profiling in RPMI8226 myeloma cells – cell-based, resazurin fluorescence, basal, 24 h, PK04 Diversity Set, profiling panel (AID 1180).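 Note: RPMI8826 multiple myeloma cell line at 5000 cells per well; test concentration not given here.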 To be noted: higher = more signal.
Assay [20] deals with E3 ubiquitin-protein ligase XIAP (Homo sapiens) (UniProt P98170). Description: small molecules binding XIAP protein – biophysical, small-molecule microarray, fluorescence 635 nm, primary screen (AID 1181).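 Note: score merges 667 nm emission and signal to noise over triplicate slides.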 To be noted: higher = more signal.
Chain of E3 ubiquitin-protein ligase XIAP (Homo sapiens) (P98170 whole entry, looked up): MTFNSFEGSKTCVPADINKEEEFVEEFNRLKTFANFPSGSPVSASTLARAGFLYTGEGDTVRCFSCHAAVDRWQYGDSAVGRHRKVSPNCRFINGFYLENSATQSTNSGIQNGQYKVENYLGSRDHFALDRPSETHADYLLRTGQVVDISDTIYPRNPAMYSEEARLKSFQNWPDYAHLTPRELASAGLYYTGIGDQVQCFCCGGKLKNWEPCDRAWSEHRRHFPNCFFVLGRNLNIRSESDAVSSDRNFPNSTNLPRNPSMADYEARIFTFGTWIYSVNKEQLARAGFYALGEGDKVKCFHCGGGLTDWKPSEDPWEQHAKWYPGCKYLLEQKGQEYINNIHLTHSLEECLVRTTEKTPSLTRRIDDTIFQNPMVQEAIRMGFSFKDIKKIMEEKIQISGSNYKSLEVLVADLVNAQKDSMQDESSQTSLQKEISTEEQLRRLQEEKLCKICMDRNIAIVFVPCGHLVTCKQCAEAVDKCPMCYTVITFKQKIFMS

Chain of Dihydroorotate dehydrogenase (quinone), mitochondrial (Plasmodium falciparum (isolate 3D7)) (Q08210 whole entry, looked up): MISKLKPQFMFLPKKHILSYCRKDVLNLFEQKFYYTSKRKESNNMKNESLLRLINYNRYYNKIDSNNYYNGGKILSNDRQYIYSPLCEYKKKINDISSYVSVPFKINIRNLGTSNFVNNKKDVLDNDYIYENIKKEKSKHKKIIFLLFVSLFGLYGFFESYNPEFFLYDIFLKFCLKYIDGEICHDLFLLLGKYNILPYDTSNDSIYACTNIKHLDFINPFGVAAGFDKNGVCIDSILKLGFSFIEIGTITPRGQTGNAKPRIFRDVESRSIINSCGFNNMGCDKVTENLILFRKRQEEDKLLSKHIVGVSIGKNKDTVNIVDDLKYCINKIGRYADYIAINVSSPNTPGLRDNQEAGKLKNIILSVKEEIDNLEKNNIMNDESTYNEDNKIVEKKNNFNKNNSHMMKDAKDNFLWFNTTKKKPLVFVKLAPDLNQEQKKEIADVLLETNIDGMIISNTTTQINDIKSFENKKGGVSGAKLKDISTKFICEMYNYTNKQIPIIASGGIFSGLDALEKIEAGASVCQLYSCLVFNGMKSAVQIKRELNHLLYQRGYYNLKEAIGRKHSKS

On to `O=C1O[C@H](c2ccccc2)[C@H](c2ccccc2)N2[C@H]1[C@@H](C(=O)NC[C@H](O)c1ccccc1)[C@]1(C(=O)Nc3ccc(C#CCCO)cc31)[C@H]2c1ccc(O)cc1`, for which the z-score in assay [1] was 0.102; in assay [2], 1.09; in assay [3], -0.975; in assay [4], 0.245; in assay [5], -0.155; in assay [6], -0.72. Moreover, the z-score in assay [7] was 0.0782 (inactive); in assay [8] it was 0.626; in assay [9] it was 0.000313; in [10], 0.024 (inactive); in assay [11], -0.0297; in [12], 0.047 (inactive). Also, the z-score was -0.0226 (inactive) in [13]; 0.432 (inactive) in assay [15]; 0.117 (inactive) in [16]; -0.568 (inactive) in [17]; -0.982 (inactive) in assay [18]; -0.186 in assay [19]. Also, the composite z-score in [14] was -1.4 (inactive); in assay [20] it was 0.133.
`CCOC(=O)C1=CC[C@@H](c2ccccc2Cl)N(S(=O)(=O)c2ccc(C)cc2)C1`: the z-score in assay [1] was -0.378; in assay [2] it was -0.529; in assay [3] it was 0.15; in assay [4], -1.63; in [5], -1.51; in [6] it was 4.34. Moreover, the z-score in assay [7] was -0.0958 (inactive); in assay [8] it was -0.329; in assay [9], -1.99; in [10], -0.561 (inactive); in assay [11], -0.358; in assay [12], -1.65 (inactive). The z-score in assay [13] is 0.0161 (inactive); in [15] it was -0.308 (inactive); in assay [16], -0.24 (inactive); in [17], -0.203 (inactive); in assay [18], 1.03 (inactive); in assay [19] it was -1.37. The composite z-score in [14] is -0.978 (inactive); in [20], -0.0115.
As to `COc1ccc([Si](C)(C)[C@@H]2[C@@H](CC(=O)N(CCO)Cc3ccccc3)O[C@]3(C(=O)N(C)c4ccccc43)[C@H]2C)cc1`, the z-score in assay [1] is -0.664; in assay [2], 0.349; in [3], -1.58; in assay [4], -2.68; in assay [5], -3.74; in assay [6] it was -0.494. Moreover, the z-score in assay [7] is -1.44 (inactive); in assay [8], -1.12; in [9] it was -0.319; in [10], -1.78 (inactive); in [11], -1.36; in assay [12] it was -0.599 (inactive). Besides, the z-score in assay [13] is -1.64 (inactive); in [15], 0.708 (inactive); in [16] it was 0.975 (inactive); in [17], -0.284 (inactive); in assay [18], -0.896 (inactive); in assay [19], -1.49. In addition, the composite z-score in [14] is -0.688 (inactive); in [20], -0.0853.
Take `Cc1ccc(S[C@]2(C(=O)NCC(C)C)CC(=O)N(Cc3ccccc3)[C@@H]2c2ccc(CO)cc2I)cc1`: the z-score in assay [1] is 0.715; in assay [2], 0.752; in assay [3], 0.38; in assay [4], -2.1; in assay [5], -2.73; in [6], -0.329. The z-score in assay [7] was -1.23 (inactive); in [8] it was -0.813; in [9], -0.528; in [10] it was 0.999 (inactive); in assay [11] it was -0.629; in assay [12] it was -1.51 (inactive). For the same molecule, the z-score in [13] was -1.73 (inactive); in assay [15], 0.282 (inactive); in assay [16], 0.341 (inactive); in assay [17] it was -0.0655 (inactive); in assay [18] it was -0.553 (inactive); in assay [19], -1.89. Further, the composite z-score was 0.47 (inactive) in assay [14] and 0.0583 in assay [20].
With `CC(=O)NCCCC[C@@H]1NC(=O)[C@@H]2C[C@H](C(=O)NCCCCN(C)C)[C@H](c3ccc(O)cc3)N2C1=O`, the z-score is 1.42 in [1]; -0.582 in [2]; 0.374 in [3]; 0.213 in assay [4]; 0.93 in assay [5]; 0.709 in assay [6]. For the same molecule, the z-score in assay [7] is 1.05 (inactive); in assay [8] it was -0.293; in assay [9] it was -0.504; in assay [10], 0.854 (inactive); in assay [11] it was 0.801; in assay [12], -0.397 (inactive). The z-score was 0.925 (inactive) in assay [13]; -0.201 (inactive) in assay [15]; 0.037 (inactive) in [16]; 1.23 (inactive) in [17]; 1.51 (inactive) in [18]; 1.15 in assay [19]. The figures for the composite z-score in [14] and in [20] were -0.0536 (inactive) and -0.23, respectively.
Take `O=C(CS)NCCCCCCNC(=O)[C@@H]1C[C@@H]2C(=O)N3CCC[C@H]3C(=O)N2[C@@H]1c1ccc(O)cc1`: the z-score is -1.09 in assay [1]; 0.519 in [2]; -0.507 in assay [3]; 0.16 in [4]; 0.412 in [5]; -1.57 in assay [6]. The z-score in [7] was -0.124 (inactive); in assay [8], 0.653; in assay [9], 0.0659; in [10], -0.331 (inactive); in assay [11], -0.564; in [12], 0.784 (inactive). In addition, the z-score in [13] was 0.357 (inactive); in [15] it was -0.158 (inactive); in [16], 1.24 (inactive); in assay [17] it was -0.0727 (inactive); in assay [18], -0.313 (inactive); in [19], -0.449. The composite z-score in [14] is 0.586 (inactive); in assay [20], 0.0153.
As to `O=C1OCC=C[C@H]2OC34C=CCN(c5ccc(Cl)cc5)C(=O)[C@H]3N(CCCCCCO)C(=O)[C@@H]4[C@@H]12` (stereo not given in full), the z-score in assay [1] was 0.32; in assay [2] it was -0.122; in assay [3] it was 0.955; in assay [4], 1.12; in [5], 0.057; in assay [6] it was 0.715. Moreover, the z-score is 0.26 (inactive) in [7]; 0.231 in [8]; 1.5 in assay [9]; 1.12 (inactive) in [10]; 0.82 in assay [11]; -0.69 (inactive) in assay [12]. The z-score was 0.975 (inactive) in assay [13]; -0.497 (inactive) in [15]; -0.146 (inactive) in assay [16]; 0.571 (inactive) in assay [17]; 0.916 (inactive) in assay [18]; 1.01 in assay [19]. Moreover, the composite z-score was -1.47 (inactive) in assay [14] and -0.138 in assay [20].
Turning to `CC(C)c1ccc(NN2C(C(O)c3ccc(N(C)C)cc3)C=CC3C(=O)N(c4ccccc4)C(=O)C32)cc1` (stereo not given), the z-score in [1] is 1.1; in assay [2] it was -1.62; in assay [3], 0.974; in [4] it was -0.36; in assay [5], -0.368; in assay [6], -0.337. Also, the z-score in assay [7] is -1.22 (inactive); in [8], 0.149; in [9] it was -0.811; in assay [10], -0.0686 (inactive); in assay [11] it was 0.0387; in assay [12] it was 0.254 (inactive). Moreover, the z-score in assay [13] is -0.683 (inactive); in assay [15] it was 0.53 (inactive); in assay [16] it was 0.25 (inactive); in [17], -0.172 (inactive); in assay [18] it was 0.766 (inactive); in [19], 0.203. The composite z-score is 0.421 (inactive) in [14] and 0.391 in assay [20].
With `COc1ccc(C(O)C2C=CC3C(=O)NC(=O)C3N2Nc2ccccn2)cc1OCc1ccccc1` (stereo not given), the z-score in assay [1] is -1.11; in [2], 0.119; in assay [3] it was 0.222; in assay [4], -0.042; in [5], -1.22; in assay [6] it was -1. Also, the z-score was -0.479 (inactive) in assay [7]; -0.879 in [8]; 0.607 in assay [9]; -0.404 (inactive) in assay [10]; -0.8 in [11]; 0.481 (inactive) in assay [12]. Besides, the z-score is -0.581 (inactive) in [13]; 1.48 (inactive) in [15]; 0.18 (inactive) in assay [16]; -0.855 (inactive) in assay [17]; 0.145 (inactive) in assay [18]; -1.87 in assay [19]. Further, the results for the composite z-score in assay [14] and in assay [20] were 1.58 (inactive) and 0.578, respectively.
